Consider 21 compounds from article PMC11062922 (Nature Chemical Biology, 2023).

Parameters in all cases: species or system human, MV4-11 + K-562 + COLO205 + SK-N-BE2 + OVCAR-8
For test [1], the system named is T1, DJA1.
T1 construct: gene DNAJA1
Particulars: read-out: apparent Kd, n = 1.

Test [2] has as its system PIK3CA. Particulars: read-out: apparent Kd, n = 1.
The test system of test [3] is CDC7. The conditions noted are these: read-out: apparent Kd, n = 1.
Test [4] has as its system CDK5. Particulars: read-out: apparent Kd; compound concentrations: 100 nM and 1000 nM (sheet 'Samples'), CATDS: 6.6467271298615597E-3; n = 1.
The test system of test [5] is JAK2. The conditions noted are these: read-out: apparent Kd, n = 1.
Test [6] deals with MAP4K1. The conditions noted are these: read-out: apparent Kd, n = 1.
Test [7] concerns PRKCB. The conditions noted are these: read-out: apparent Kd, n = 1.
For test [8], the system named is ULK3. The conditions noted are these: read-out: apparent Kd, n = 1.
The test system of test [9] is IRAK4. The conditions noted are these: read-out: apparent Kd, n = 1.
In test [10] the test system is JAK1. The conditions noted are these: read-out: apparent Kd, n = 1.
The test system of test [11] is MAP2K1. The conditions noted are these: read-out: apparent Kd, n = 1.
For test [12], the system named is NQO2. The conditions noted are these: read-out: apparent Kd, n = 1.
The test system of test [13] is ACAD11. The conditions noted are these: read-out: apparent Kd, n = 1.
The test system of test [14] is CDK6. Particulars: read-out: apparent Kd, compound concentrations: 100 nM and 1000 nM (sheet 'Samples'), n = 1.
For test [15], the system named is STK26. Particulars: read-out: apparent Kd, compound concentrations: 100 nM and 1000 nM (sheet 'Samples'), n = 1.
Test [16] relates to MAPKAPK2. The conditions noted are these: read-out: apparent Kd; compound concentrations:100 nM and 1000 nM (sheet 'Samples'); n = 1.
In test [17] the test system is NLK. The conditions noted are these: read-out: apparent Kd; compound concentrations:100 nM and 1000 nM (sheet 'Samples'); n = 1.
In test [18] the test system is ATR. The conditions noted are these: read-out: apparent Kd, n = 1.
The mark [19] stands for this setting: compound concentrations:100 nM and 1000 nM (sheet 'Samples').

Each structure is given as a SMILES string. Where two headings read alike, the source gives them in different places.

In the case of `NC(=O)c1cc(-c2ccccc2)cc2c(C3CCNCC3)c[nH]c12` [GSK301362A], in test [1] (setting [19]), the potency estimated from few doses is 1130 nM.

`O=C1N=C(NCCCc2ccccc2)S/C1=C\c1ccc2ncccc2c1` [RO4493941-000]: in test [2] (compound concentrations: 100 nM and 1000 nM (sheet 'Samples'), CATDS: 0.11301780685695401), the potency estimated from few doses is 241 nM.

As for `O=C(O)C(F)(F)F.O=C(O)C(F)(F)F.O=c1[nH]ccc2nc(N[C@@H]3CCCNC3)nc(Nc3ccc(S(=O)(=O)N4CCOCC4)cc3)c12.O=c1[nH]ccc2nc(N[C@@H]3CCCNC3)nc(Nc3ccc(S(=O)(=O)N4CCOCC4)cc3)c12` [GSK2177277A], the potency estimated from few doses in test [3] (compound concentrations: 100 nM and 1000 nM (sheet 'Samples'), CATDS: 4.24338957308735E-2) is 14.6 nM; in test [4] it was 1280 nM; in [1] (compound concentrations: 100 nM and 1000 nM (sheet 'Samples'), CATDS: 6.2286028327955796E-3) it was 1850 nM; in [5] (compound concentrations: 100 nM and 1000 nM (sheet 'Samples'), CATDS: 4.8200913683498499E-2), 12.1 nM; in test [6] (compound concentrations: 100 nM and 1000 nM (sheet 'Samples'), CATDS: 2.52445457055663E-2), 34.1 nM; in [7] (compound concentrations: 100 nM and 1000 nM (sheet 'Samples'), CATDS: 6.2704651327109501E-3), 1770 nM. Further, the potency estimated from few doses in test [8] (compound concentrations: 100 nM and 1000 nM (sheet 'Samples'), CATDS: 1.28018633148979E-2) is 140 nM.

Consider `COc1cc[nH]c1/C=C1\C(=O)Nc2ccc(F)c(C#CC3(O)CCNCC3)c21.Cl` [RO0282986-001], for which the potency estimated from few doses in test [1] (compound concentrations: 100 nM and 1000 nM (sheet 'Samples'), CATDS: 9.7728158080224396E-3) is 1450 nM; in test [9] (compound concentrations: 100 nM and 1000 nM (sheet 'Samples'), CATDS: 1.1177652842318E-2), 889 nM; in test [10] (compound concentrations: 100 nM and 1000 nM (sheet 'Samples'), CATDS: 1.5080552204992799E-2) it was 391 nM; in test [11] (compound concentrations: 100 nM and 1000 nM (sheet 'Samples'), CATDS: 1.0458763538178499E-2), 1120 nM; in test [6] (compound concentrations: 100 nM and 1000 nM (sheet 'Samples'), CATDS: 1.0790478017061501E-2) it was 1000 nM; in test [12] (compound concentrations: 100 nM and 1000 nM (sheet 'Samples'), CATDS: 1.2433043587811299E-2), 644 nM.

Consider `Cc1cc(-c2ccnc(Nc3cccc(C#N)c3)n2)cc(C)c1O` [GSK1440913A], for which the potency estimated from few doses in [13] (compound concentrations: 100 nM and 1000 nM (sheet 'Samples'), CATDS: 0.11808512095338899) is 425 nM.

`CC(C)Oc1ccc2c(-c3ccnc(Nc4ccc(N5CCN(C)CC5)cc4)n3)cnn2n1` [GW696155X]: the figures for the potency estimated from few doses in [3] (setting [19]), in test [12] (setting [19]) and in [8] (setting [19]) were 1440 nM, 1060 nM and 290 nM, respectively.

For `COc1ccc(-c2cc3c(N)ncnc3o2)cc1` [GW642138X], the potency estimated from few doses in [14] (CATDS: 0.103985986158265) was 1700 nM; in test [9] (compound concentrations: 100 nM and 1000 nM (sheet 'Samples'), CATDS: 9.7145824911744297E-2) it was 1950 nM; in test [15] (CATDS: 0.100922192371782) it was 1800 nM.

`CCn1c(-c2nonc2N)nc2c(C#CC(C)(C)O)nc(O[C@@H](CN)c3ccccc3)cc21.O=C(O)C(F)(F)F` [GSK1007102B]: the potency estimated from few doses in test [7] (setting [19]) is 111 nM.

Turning to `COc1ccc(Nc2nccc(-c3ccc(NC(=O)c4cc5cc(F)ccc5[nH]4)cc3)n2)cc1` [GSK1229496A], the potency estimated from few doses in test [5] (compound concentrations: 100 nM and 1000 nM (sheet 'Samples'), CATDS: 0.41035402481259398) was 584 nM.

With `O=C(O)C(F)(F)F.O=c1[nH]ccc2nc(N[C@@H]3CCNC3)nc(Nc3cc(Cl)cc(Cl)c3)c12` [GSK2188764A], the potency estimated from few doses in [6] (setting [19]) was 1030 nM.

As for `Cc1cccc(Nc2nc(N[C@H]3CCNC3)ncc2C(N)=O)c1.Cl` [GSK2197149A], the potency estimated from few doses is 1570 nM in test [9] (setting [19]), 1240 nM in test [10] (setting [19]) and 110 nM in test [2] (setting [19]).

Consider `CN(C)CCNC(=O)Nc1ccc(N(C)c2ccnc(Nc3ccc(CS(C)(=O)=O)cc3)n2)cc1.Cl` [GW830900A], for which, in test [5] (setting [19]), the potency estimated from few doses is 1050 nM.

`CNCC#Cc1c(F)ccc2c1/C(=C/c1[nH]ccc1OC)C(=O)N2.Cl` [RO0281601-001]: the potency estimated from few doses in test [14] (CATDS: 2.2252804154739798E-2) is 1820 nM; in test [10] (compound concentrations: 100 nM and 1000 nM (sheet 'Samples'), CATDS: 3.3581024780386999E-2), 520 nM; in test [6] (compound concentrations: 100 nM and 1000 nM (sheet 'Samples'), CATDS: 2.76705176427572E-2) it was 879 nM.

In the case of `COC(=O)c1cccc(NC(=O)NC2CCN(c3ccnc(Nc4cc(OC)c(OC)c(OC)c4)n3)C2)c1` (centres unmarked) [GSK1379767A], the potency estimated from few doses in [11] (compound concentrations: 100 nM and 1000 nM (sheet 'Samples'), CATDS: 9.4958067467462701E-2) is 2010 nM.

Regarding `CS(=O)(=O)CCn1c(=O)c(Oc2ccc(F)cc2F)cc2cnc(NC3CCOCC3)nc21` [RO5027956-000], the potency estimated from few doses is 1690 nM in test [13] (setting [19]), 65.6 nM in test [5] (setting [19]), 15.9 nM in [16] and 55.9 nM in [17].

`COc1cc(Nc2nccc(-c3cnn4ncccc34)n2)cc(OC)c1` [GW801372X]: the potency estimated from few doses in test [15] (CATDS: 1.6966130459451799E-2) is 2340 nM.

With `CNc1cc(-c2ccc3c(N)n[nH]c3c2)nc(N)n1` [GSK2224810A], the potency estimated from few doses was 814 nM in test [18] (setting [19]), 1610 nM in test [17] and 245 nM in [2] (setting [19]).

As for `Cc1ccccc1C1=C(c2cn(C)c3ccccc23)C(=O)NC1=O` [RO0317612-000], the potency estimated from few doses in test [1] (compound concentrations: 100 nM and 1000 nM (sheet 'Samples'), CATDS: 0.15228633777300399) was 952 nM.

Consider `CNCc1ccc(-c2cc(-c3nc(-c4ccc(S(=O)(=O)C(C)C)cc4)cnc3N)on2)cc1` [VE-822], for which the potency estimated from few doses in test [13] (setting [19]) was 321 nM; in [18] (compound concentrations: 100 nM and 1000 nM (sheet 'Samples'), CATDS: 0.44999345055434797), 7.76 nM; in test [11] (setting [19]), 2120 nM.

As to `CCN(CC)Cc1ccc(Nc2nccc(-c3cnn4ncccc34)n2)cc1` [GW780056X], the potency estimated from few doses is 83.2 nM in test [14] (CATDS: 6.8164228175802102E-2); 274 nM in [12] (compound concentrations: 100 nM and 1000 nM (sheet 'Samples'), CATDS: 3.67642918881117E-2).

With `c1ccc(-c2n[nH]cc2Nc2ccnc3ccccc23)nc1` [GW694077X], the potency estimated from few doses is 1600 nM in test [13] (compound concentrations: 100 nM and 1000 nM (sheet 'Samples'), CATDS: 2.4414312635225699E-2); 903 nM in test [12] (compound concentrations: 100 nM and 1000 nM (sheet 'Samples'), CATDS: 2.8699790095599101E-2); 212 nM in [2] (compound concentrations: 100 nM and 1000 nM (sheet 'Samples'), CATDS: 4.8537913419409703E-2).
